Reference: PMC9838217, “Structure of SALL4 zinc finger domain reveals link between AT-rich DNA binding and Okihiro syndrome”
Changes are numbered by the printed parent chain.

Legend:
Assay in all cases: HT-SELEX; high values mean tight binding
Details in all cases: protein: recombinant; vector His6-GST; dsDNA, one strand shown
SALL4 ZFC4 WT (HT-SELEX) = biological target: T1, SALL4 ZFC4 WT (HT-SELEX) (Mus musculus, UniProt Q8BX22 870-940)
T1 sequence: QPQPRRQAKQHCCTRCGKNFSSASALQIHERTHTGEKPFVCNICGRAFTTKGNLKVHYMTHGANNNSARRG
Procedure, shortened: (§1)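 For each canonical k-mer, binding signal is the read fraction as fold change versus the initial random library. Data came from up to 6 triplicate cycles in which purified recombinant mouse SALL4 zinc finger cluster 4 (residues 870–940, 1 µg) was incubated 10 min at room temperature with library DNA (1.5 µg first cycle, 200 ng later) in 100 µl of 10 mM Tris–HCl pH 7.5, 50 mM NaCl, poly(dI-dC), DTT, followed by Ni2+ bead capture, PCR amplification, MiSeq sequencing and a 6-mer scan.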

[1] = biological target: T2, SALL4 ZFC4 R900W (HT-SELEX) (Mus musculus, UniProt Q8BX22 870-940, R900W)
T2 sequence: T1 sequence with R31W
Procedure, shortened: as §1

[2] = biological target: T3, SALL4 ZFC4 G921D (HT-SELEX) (Mus musculus, UniProt Q8BX22 870-940, G921D)
T3 sequence: T1 sequence with G52D
Procedure, shortened: as §1

Sequence | binding signal (SALL4 ZFC4 WT (HT-SELEX)) [fold-change vs cycle 0] | binding signal [1] [fold-change vs cycle 0] | binding signal [2] [fold-change vs cycle 0]
AGCAGG | 0.42 ± 0.0145 | 0.478 ± 0.0232 | 0.561 ± 0.0608
AAAATG | 1.68 ± 0.0946 | 1.56 ± 0.0588 | 1.46 ± 0.0958
CCCTCC | 0.318 ± 0.0193 | 0.362 ± 0.0224 | 0.457 ± 0.0716
AAGGGA | 0.928 ± 0.0784 | 1.09 ± 0.0682 | 1.03 ± 0.0363
AGACCT | 0.753 ± 0.0476 | 0.917 ± 0.0202 | 0.963 ± 0.0152
AGGACT | 0.864 ± 0.0148 | 0.994 ± 0.0593 | 1.02 ± 0.0375
CTCTGC | 0.35 ± 0.0408 | 0.396 ± 0.021 | 0.522 ± 0.0742
GGCTTA | 0.5567 ± 0.00529 | 0.656 ± 0.0181 | 0.763 ± 0.0358
CCTATC | 0.811 ± 0.0304 | 0.939 ± 0.00665 | 0.994 ± 0.0224
GTCCAC | 0.374 ± 0.044 | 0.454 ± 0.026 | 0.569 ± 0.0681
AGTTTC | 1.25 ± 0.0447 | 1.33 ± 0.0345 | 1.3 ± 0.112
CTGGAA | 0.772 ± 0.02 | 0.891 ± 0.0485 | 0.926 ± 0.0429
GGTAAA | 1.19 ± 0.0123 | 1.3 ± 0.0352 | 1.23 ± 0.0522
AAGATT | 2.05 ± 0.0988 | 2.08 ± 0.121 | 1.88 ± 0.183
CTATTC | 1.3 ± 0.0236 | 1.46 ± 0.0185 | 1.39 ± 0.0918
ATCAAT | 2.28 ± 0.171 | 2.07 ± 0.0713 | 1.9 ± 0.133
CAGTAA | 1.35 ± 0.0452 | 1.48 ± 0.063 | 1.37 ± 0.109
ACCACG | 0.351 ± 0.0168 | 0.428 ± 0.0163 | 0.523 ± 0.0453
AAATTG | 1.6 ± 0.125 | 1.53 ± 0.0609 | 1.48 ± 0.0586
AGCAAC | 0.642 ± 0.0202 | 0.736 ± 0.0162 | 0.849 ± 0.0333

Sequence | binding signal (SALL4 ZFC4 WT (HT-SELEX)) [fold-change vs cycle 0] | binding signal [1] [fold-change vs cycle 0] | binding signal [2] [fold-change vs cycle 0]
AACCTT | 1.35 ± 0.0624 | 1.5 ± 0.0445 | 1.39 ± 0.0775
AATCAC | 1.31 ± 0.0497 | 1.46 ± 0.03 | 1.42 ± 0.0791
GACCAC | 0.381 ± 0.00949 | 0.448 ± 0.0299 | 0.55 ± 0.0669
GTATGA | 1.51 ± 0.0577 | 1.49 ± 0.0331 | 1.38 ± 0.0706
GAAGCA | 0.667 ± 0.0348 | 0.784 ± 0.0247 | 0.88 ± 0.0121
AAGGAA | 1.46 ± 0.0939 | 1.66 ± 0.0995 | 1.49 ± 0.137
GAGTTA | 1.47 ± 0.0406 | 1.52 ± 0.0183 | 1.45 ± 0.0562
ATAGGC | 0.52 ± 0.0405 | 0.585 ± 0.0153 | 0.733 ± 0.0725
TCGCAA | 0.451 ± 0.0135 | 0.483 ± 0.00786 | 0.616 ± 0.0634
GAGAAA | 1.28 ± 0.0744 | 1.39 ± 0.0816 | 1.29 ± 0.0905
ATCTCA | 1.42 ± 0.0416 | 1.5 ± 0.0539 | 1.43 ± 0.0584
AGTATG | 1.43 ± 0.0699 | 1.49 ± 0.072 | 1.38 ± 0.0928
GAAGGC | 0.304 ± 0.0244 | 0.39 ± 0.0131 | 0.522 ± 0.0691
GAGACA | 0.735 ± 0.0463 | 0.867 ± 0.0277 | 0.933 ± 0.0384
TGTAAA | 1.93 ± 0.102 | 1.92 ± 0.0908 | 1.7 ± 0.134
CTAAAC | 1.16 ± 0.0729 | 1.33 ± 0.0737 | 1.27 ± 0.0849
ACTCAC | 0.877 ± 0.0278 | 0.97 ± 0.0118 | 1.02 ± 0.0114
ATAGTG | 1.28 ± 0.0269 | 1.33 ± 0.0375 | 1.31 ± 0.0797
AGATGC | 0.625 ± 0.0322 | 0.721 ± 0.0174 | 0.833 ± 0.0268
CAAGTG | 0.7915 ± 0.00346 | 0.902 ± 0.026 | 0.944 ± 0.0555

Sequence | binding signal (SALL4 ZFC4 WT (HT-SELEX)) [fold-change vs cycle 0] | binding signal [1] [fold-change vs cycle 0] | binding signal [2] [fold-change vs cycle 0]
CTTACA | 1.41 ± 0.0514 | 1.55 ± 0.0884 | 1.43 ± 0.0941
CCGATC | 0.399 ± 0.0279 | 0.473 ± 0.0177 | 0.64 ± 0.0658
AGCAGA | 0.694 ± 0.0089 | 0.815 ± 0.0131 | 0.857 ± 0.0135
GAACAA | 1.17 ± 0.0569 | 1.32 ± 0.0741 | 1.28 ± 0.0879
ATTCAA | 1.94 ± 0.125 | 1.97 ± 0.115 | 1.79 ± 0.158
GTCCAA | 0.622 ± 0.0212 | 0.742 ± 0.0519 | 0.828 ± 0.0714
GTAAGA | 1.45 ± 0.0375 | 1.6 ± 0.0704 | 1.42 ± 0.0981
ATTCCC | 0.877 ± 0.0328 | 0.943 ± 0.055 | 0.984 ± 0.0201
TGCGAA | 0.447 ± 0.0325 | 0.488 ± 0.0122 | 0.618 ± 0.0628
TCGGAA | 0.681 ± 0.041 | 0.761 ± 0.0268 | 0.862 ± 0.0635
ACCCTC | 0.489 ± 0.00987 | 0.562 ± 0.0409 | 0.66 ± 0.0504
CCTTGC | 0.381 ± 0.0117 | 0.45 ± 0.00496 | 0.554 ± 0.0487
CAACGG | 0.353 ± 0.0289 | 0.419 ± 0.0235 | 0.526 ± 0.0596
CCATGA | 0.874 ± 0.0255 | 0.938 ± 0.011 | 1.01 ± 0.0502
GTACAC | 0.768 ± 0.0559 | 0.868 ± 0.0144 | 0.9395 ± 0.00736
ACGGAG | 0.414 ± 0.0316 | 0.522 ± 0.0321 | 0.609 ± 0.0699
AGCACC | 0.328 ± 0.0258 | 0.375 ± 0.0109 | 0.521 ± 0.0558
TAACCA | 1.42 ± 0.042 | 1.47 ± 0.047 | 1.37 ± 0.0838
ACGAGG | 0.436 ± 0.0164 | 0.534 ± 0.018 | 0.618 ± 0.0579
GTAGAC | 0.684 ± 0.0405 | 0.821 ± 0.033 | 0.891 ± 0.0118
